The values that follow come from PubChem BioAssay (NCI).

This is part of a sample that, as a whole, favours compounds with a hit. Of some 83,000 tested, about 20% had one in any assay.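 Assay: single dose, 48 h. Readout: percent growth (0 = no net growth; negative = cell death). Active: <10.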 Calls of active or inactive are those of the source.

The test system of the test is T-47D breast. In words: NCI-60 one-dose screen, 48 h (100 = growth as untreated, 0 = no growth, -100 = all killed). Particulars: 10 µM.
Turning to `CCCOCC(O)CNCCN` (stereo unspecified), the growth was 103% (inactive). As for `CCCC(C)c1ccc(OCCCCCCN2CCNCC2)cc1` (stereo unspecified), the growth was -12.7% (active). The same measure for `Nc1cc(O)cc(O)c1`: 89% (inactive); for `Cc1cc(C(C)(C)CC(C)(C)C)ccc1OCCOCC[N+](C)(C)Cc1ccccc1`: 7.06% (active); for `CC(C)c1[nH]nc2c(NCc3ccc(-c4ccccn4)cc3)nc(SCCN)nc12`: -15.6% (active). Take `CC(=O)c1c(O)cc2c3c1OC(C)(C)C1CCC(C)(CC31)O2` (stereo unspecified): the growth was 66.4% (inactive). For the molecule `CN(C)CCCN1c2ccccc2Sc2ccc(C(F)(F)F)cc21`, the growth was 5.93% (active).

On to `CNC(=O)c1cc(Oc2ccc(NC(=O)Nc3ccc(Cl)c(OC4CCCCC4)c3)c(F)c2)ccn1`, for which the growth is 5.13% (active). Take `O=C(Nc1cccc(F)c1)Nc1cccc(Cl)c1`: the growth is 76.5% (inactive). As to `CCN(CC)CC(O)CNc1ccnc2cc(Cl)c(Cl)cc12` (stereo unspecified), the growth is 93.1% (inactive). To `CCCCCCOc1ccc(/C=C/C(=O)c2ccc(B(O)O)cc2)cc1` belongs 73.9% (inactive). Regarding `CC1(C)CC(OCCCC[P+](c2ccccc2)(c2ccccc2)c2ccccc2)CC(C)(C)N1O`, the growth is -2.14% (active). In the case of `Fc1cc(-c2ncc(-c3cc(F)c(F)c(F)c3)c(NC3CCCCCC3)n2)cc(F)c1F`, the growth was 102% (inactive).

For the molecule `COc1c(C)c(C)c(OC)c2c1[nH]c(=O)c1c3cccnc3cn21`, the growth was 94.9% (inactive). To `CC1(C)CCc2cc(-c3ccn(S(=O)(=O)c4ccc(Cl)cc4)n3)ccc2O1` belongs 54.1% (inactive); to `O=C(NC1CCCC1)c1ccc(N2CCC(NCc3cccc(C(F)(F)F)c3)CC2)cc1`, 83.2% (inactive).
